Molecules are shown by their SMILES. Where “and” joins values, the source holds several entries; their conditions need not be identical. Equal values may be shown once. Out of some 6,400 compounds screened, about 610 (9.5%) were called active. Rule as the data show it: active = activity change below about -70%; inconclusive = no clear call, values can overlap the other calls; inactive = above that. For the sample, actives were picked, then their nearest neighbours and some compounds at random. Some compounds were tested as several samples or in several runs, with calls that do not always agree.

A short description of the experiment: Toxoplasma gondii ME49Luc growth in HeLa cells, luciferase, no IFN-y, primary screen (AID 1259421). The following applies: T. gondii ME49Luc in HeLa, 72 h, stronger effect = lower value, concentration not given here.
On to `COc1ccc2[nH]c(S(=O)Cc3ncc(C)c(OC)c3C)nc2n1` (configuration not stated), for which the activity change, negative = inhibition was 29.4% (inactive) and 28.4% (inactive).

In the case of `CCOc1ccccc1N=Nc1c(C)[nH]n(-c2nc(-c3ccccc3)cs2)c1=O`, the activity change, negative = inhibition was -0.237% (inactive).

In the case of `C[C@@H]([C@@H](O)c1ccc(O)cc1)N1CCC(O)(c2ccccc2)CC1`, the activity change, negative = inhibition was 0.328% (inactive) and 9.44% (inactive).

With `CC(C)N=c1cc2n(-c3ccc(Cl)cc3)c3ccccc3nc-2cc1Nc1ccc(Cl)cc1`, the activity change, negative = inhibition is -81.2% (active) and 17.4% (inactive).

On to `CCCCCOC(=O)Nc1nc(=O)n([C@@H]2O[C@H](C)[C@@H](O)[C@H]2O)cc1F`, for which the activity change, negative = inhibition was -63.1% (inactive) and -62.7% (inactive).

`O=c1[nH]c(=O)n([C@H]2C[C@H](O)[C@@H](CO)O2)cc1C(F)(F)F`: the activity change, negative = inhibition is -19.7% (inactive) and 1.85% (inactive).

`C[C@H](O[C@H]1OCCN(Cc2n[nH]c(=O)[nH]2)[C@H]1c1ccc(F)cc1)c1cc(C(F)(F)F)cc(C(F)(F)F)c1`: the activity change, negative = inhibition was 3.24% (inactive).

On to `CCC(C)n1ncn(-c2ccc(N3CCN(c4ccc(OC[C@H]5CO[C@](Cn6cncn6)(c6ccc(Cl)cc6Cl)O5)cc4)CC3)cc2)c1=O` (some centres not stated), for which the activity change, negative = inhibition was -63.1% (inactive) and -38.1% (inactive).

As to `NC(C(=O)O)[C@@H]1CC(Cl)=NO1` (some centres not stated), the activity change, negative = inhibition is -82% (active).

In the case of `CCCNC(C)C(=O)Nc1ccccc1C` (configuration not stated), the activity change, negative = inhibition was 37.2% (inactive) and -79.6% (active).

For `COc1ccccc1OCC(O)CNC(C)C` (configuration not stated), the activity change, negative = inhibition is 17.1% (inactive) and 3.92% (inactive).

With `COC[C@H](NC(=O)c1cnc(C)s1)C(=O)N[C@@H](COC)C(=O)N[C@@H](Cc1ccccc1)C(=O)C1(C)CO1` (some centres not stated), the activity change, negative = inhibition is -88.8% (active).

As to `COC(=O)C1=C(C)NC(C)=C(C(=O)OCCCN2CCC(c3ccccc3)(c3ccccc3)CC2)[C@H]1c1cccc([N+](=O)[O-])c1`, the activity change, negative = inhibition was -68.2% (inactive) and -79.8% (active).

Turning to `CNc1cc(OC)c(C(=O)N[C@@H]2CCN(Cc3ccccc3)[C@@H]2C)cc1Cl` (racemic), the activity change, negative = inhibition was 26% (inactive).

In the case of `O=S(=O)(NCCNC/C=C/c1ccc(Br)cc1)c1cccc2cnccc12`, the activity change, negative = inhibition is 4.5% (inactive) and -8.12% (inactive).

As for `CS(=O)(=O)Nc1cc2occ(NC=O)c(=O)c2cc1Oc1ccccc1`, the activity change, negative = inhibition is 15.7% (inactive).

As to `COc1ccc([C@H]2COc3c(ccc(O)c3OC)C2)c(OC)c1O`, the activity change, negative = inhibition was 8.53% (inactive).

On to `CC(C)=CCOc1cc2oc(=O)ccc2cc1O`, for which the activity change, negative = inhibition was -2.69% (inactive).

As to `CC(C)(S)C(=O)N[C@@H](CS)C(=O)O`, the activity change, negative = inhibition is -3.42% (inactive).

Take `CCn1c2ccccc2c2cc(Nc3ccnc(NCCCN4CCOCC4)n3)ccc21`: the activity change, negative = inhibition is -53.7% (inactive).

In the case of `COc1ccc(C2CC(c3c(O)cc(C)oc3=O)=NCCS2)c(OC)c1` (configuration not stated), the activity change, negative = inhibition is 10.3% (inactive).

For the compound `O=C(O)C1(Cc2cccc(Nc3nccs3)n2)CCC(Oc2cccc(Cl)c2F)CC1` (configuration not stated), the activity change, negative = inhibition is -34% (inactive).

These data come from PubChem BioAssay AID1259421 (Broad Institute, 2018).
